Measured values: the supplement of paper PMC11417369
Over roughly 25,000 sequences, “ln(normalized median fluorescence intensity)” has its median near 6.7; the highest 2% begin near 10. The entries come from a sample that favours the highest values as a whole.

tested on: PfHDP1 homeodomain (GST-tagged); assay: gcPBM binding intensity (ln(normalized median fluorescence intensity)); higher = stronger DNA binding
Summary of the method: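 DNA-binding domains from P. falciparum, fused to GST and produced in E. coli, were put on an Agilent 4 × 180k double-stranded probe array for 1 h in 1× PBS holding 1% milk, 0.2 mg/ml BSA, 0.5% salmon testes DNA and 0.03% Triton X-100. Probes were primer-extended, 36 bp long and drawn from intergenic genomic regions, with negative controls included. After Alexa488 anti-GST antibody detection and a 488 nm scan, binding intensity was set as the highest Masliner-normalised natural-log median intensity across replicate spots of either probe orientation.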

Sequence	gcPBM binding intensity (ln)
AAAATTAAAAATAACACACACATATTTATATTTATA [CACACA_site7329]	6.24
AGATAAAAAAAGTACACACACACATATATATATATA [CACACA_site3072]	9.22
TTTATTTATTTAATTACACACGAACATATAACCATT [CACACA_site7952]	6.8
ATATGTACGCAAGGTGCACACTGGTGCATTAAAAAA [CACACA_site1801]	11.5
AATACTAAAAAGTGTACACATACATAAAAAATTGCA [CACACA_site5620]	7.24
TTGTGTTATCCTTTTTTAGATCAACTATTTTTATTC [CACACA_negctrl_site145]	6.32
TTTTTTTTTCCGTGTTGTACAAAAAAAAAGATTTTG [XGTACX_site3925]	6.21
TATTTCATTAATGTCACTTTGAAAGAAATGAAAAAA [CACACA_negctrl_site1803]	6.44
AAATTATAAAATAACTGTACCAATCCTTTTTTTTTA [XGTACX_site2229]	5.84
ATAATATATTATTATAGTACTTTATTTTATTTTATG [XGTACX_site2387]	6.65
TTTATGTGTATGTTTACACACATAAAAAAATATATG [CACACA_site3039]	6.54
TATTTTATCATTTGCACACGCACACCGACATAAAAA [CACACA_site4348]	10.6
ATCAAAATTGTCATTACACACCTTTATTTTTAGAAT [CACACA_site1813]	6.6
AATATTATTTATATTTGTACACAGTAATATAAAATA [XGTACX_site4884]	6.25
TTTTTTTTGGTATAATGTACATTTTCACTTATGTAT [XGTACX_site3259]	6.97
TTTATTTTAACTTGTTCACACATTTGAATAAATAAA [CACACA_site5064]	6.3
TATTAAACTGGACACACACACACACCCATATATAAA [CACACA_site4579]	6.93
TATATATATATATATGTGCACTGGACATATTTTTAT [GTGCAC_site9721]	9.84
AACACTTTAATTTATGCACACATATGGAACAACAGC [CACACA_site8241]	10.2
AAAAAAAATTATATATGTACTTATTAATCCTTTTAT [XGTACX_site1387]	6.11
TATATATATATATGAGTGCATATGTGTAATATAAAA	9.65
AACTTTTTTATATGCACACATAAACAAGGATATATA [CACACA_site2874]	10.3

Sequence	gcPBM binding intensity (ln)
GTTATATTTTTTTATACACACTGGAATATATAAATA [CACACA_site4282]	6.76
TAAAGGTGAACAATACGTACATAAGAACTTATGAGG [XGTACX_site4216]	6.43
TTTCTATATGGATTTGCACACATAAAAATGCTTATA [CACACA_site8751]	10.2
TTGTTCGATATATGCACACAGTTTTGTTATTTTTCC [CACACA_site4972]	9.91
TTCGTTCTTTTATGCACACTCAACATATAAATTAAA [CACACA_site1209]	10.1
TTATAATCCATAATTGCACACAATATATTCATATTT [CACACA_site3916]	10.1
GAGAAATGGAGACACACACACATATTATATATATAT [CACACA_site1532]	8.68
ATATATTTATTTTGTGCACACAACGCAAACCTTTTA [CACACA_site3508]	11.3
TTAATTTATTTATGCACACATATATAATTACACATA [CACACA_site4544]	10.7
TATAATTATTTTTTCACACATATGTATTTATATATA [CACACA_site4205]	7.05
TTTTTTTTTTTTTTGGTGCGATCTTTTAAATGATCC	6.48
AATAATACACAATTTTGTACGTATTTAAAATATATT [XGTACX_site45]	6.74
TTATAAAGAAAAAATTGCTTTAAAAGAAAGATTACA [CACACA_negctrl_site960]	5.87
TTTGTTATTTTTTATTGTACTTTTTTTCTTTCATAA [XGTACX_site4302]	7.03
AATGATACTTAGGGGCATGTCTCTGGGGGCATAACC [CACACA_negctrl_site591]	6.63
TGTCCTTATTTGCACACACACATATAAGAAATTTAA [CACACA_site7485]	10.5
TGCATAAATTTATGCACACATAAAAAAAAAAAAAAA [CACACA_site2923]	10.4
TAAAAATTGCACAGAAGTACAGTATAAATATATATA [XGTACX_site3421]	10.2
TAAAATAGAAATATATGTACATATATATATGTATAT [XGTACX_site4134]	6.4
ATAAATCCCAAAACCTTGCAAGACAACGTTTGATCA [CACACA_negctrl_site1327]	6.57
AATATATATATATGTGCACACATATATAATATGTAT [CACACA_site716]	9.79
CGTATGTGCGGACATGCATGCAATATACAAGAAAAA [TGCATGCA_site145]	7.01
